Screening results deposited in PubChem by National Center for Advancing Translational Sciences (NCATS).
DRD3 antagonist: antagonists of human D3 dopamine receptor | max response, negative = inhibition, % | D3R cells, DiscoveRx beta-arrestin luminescence, antagonist mode; stronger effect = lower value | 360,000 tested, 2.5% active | AID 652054; in the data active = max response below about -50%; inconclusive = no clear call, values can overlap the other calls; note: % is set by controls: 0 for no effect and ±100 for the full control effect
Target sequence (P35462 whole entry, looked up): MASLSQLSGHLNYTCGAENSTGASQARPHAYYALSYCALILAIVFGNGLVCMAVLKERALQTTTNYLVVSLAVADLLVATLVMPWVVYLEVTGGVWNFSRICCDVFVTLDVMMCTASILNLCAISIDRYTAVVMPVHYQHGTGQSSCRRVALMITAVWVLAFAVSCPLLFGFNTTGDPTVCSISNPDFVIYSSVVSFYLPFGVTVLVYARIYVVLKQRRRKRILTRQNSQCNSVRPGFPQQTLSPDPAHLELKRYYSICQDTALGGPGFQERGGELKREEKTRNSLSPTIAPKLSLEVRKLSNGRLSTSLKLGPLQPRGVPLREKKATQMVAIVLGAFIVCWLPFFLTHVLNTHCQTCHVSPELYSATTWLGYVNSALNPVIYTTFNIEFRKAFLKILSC
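Cells expressing the human receptor were seeded at 1500 cells/well, incubated overnight at 37 degrees C in 5% CO2, then exposed to library compounds with dopamine controls for 90 minutes at 37 degrees C before luminescent detection.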
D1 ag: agonists of human D1 dopamine receptor; 360,000 tested, 1% active; activation, % at 2 µM; AID 504660; HEK293 T-REx D1 cells, calcium flux, agonist mode; P21728; in the data active = activation above about 30%; note: 0% is about no effect
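Inducible HEK293 T-REx D1 cells, force-coupled to calcium signalling, were plated at 4000 cells/well with tetracycline and held overnight at 30 C. After no-wash calcium dye loading, compound-evoked calcium rise over 180 s flagged agonists.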
D1 antag: human D1 dopamine receptor antagonism | 360,000 tested, 3.2% active | P21728 | activity change, negative = inhibition, % at 10 µM | HEK293 TREx D1 cells, calcium flux, dopamine EC80; stronger effect = lower value; in the data active = activity change below about -30%; note: % is set by controls: 0 for no effect and ±100 for the full control effect
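Compound effects on dopamine-evoked calcium signalling were measured in tetracycline-induced HEK293 Trex D1 cells. Dopamine at EC80 followed a 180 s compound pre-read, and fluorescence was tracked kinetically for 180 s more.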
DRD3 agonist: D3 dopamine receptor (human) agonism; P35462; D3R DiscoveRx beta-arrestin cells, luminescence, 90 min; max activation, %; 410,000 tested, 0.58% active; in the data active = max activation above about 30%; note: 0% is about no effect
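Agonist-mode cell screen: cells plated at 1500/well and incubated overnight at 37 °C, then exposed to library compounds for 90 min at 37 °C. Detection reagent was added for 30–60 min at room temperature, and luminescence was read.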
D1 potentiator: human D1 dopamine receptor positive modulation. P21728. HEK293 TREx D1 cells, calcium flux, dopamine EC20 potentiation. potentiation, % at 10 µM. 360,000 tested, 0.036% active; in the data active = potentiation above about 30%; note: 0% is about no effect
Chronic BCR inh: inhibitors of chronic active B-cell receptor signaling | ABC-DLBCL IkBa-CBG/CBR reporter, luminescence ratio, 4 h | Potency, µM (series often up to 46.1 µM), inactives show at the top dose activity change, negative = inhibition, usual class: inhibitors | 340,000 tested, 0.05% active; active = well fitted inhibition curve with a large enough effect in the signal ratio, with a control signal flat, not every such curve was filed as active; inconclusive = small, poorly fitted or top-dose-only effect, or effect the other way, or a change in a side signal; the % refers to the signal ratio;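 note: potency is the fitted concentration of half-maximal effect; plate controls were basal doxycycline-induced cells for no effect and cells given 10 µM MG132 for full effect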
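Doxycycline induced both beetle luciferases in TMD8 lymphoma cells; IKK-driven degradation limits the IkappaBalpha-fused green signal, while red luminescence normalises for cell number and nonspecific effects. Compounds tested up to 46 uM, 4 hrs.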
* = called active by the depositor; ? = inconclusive; · = not tested or not shown; ! = a repeat was not active. The list is not random: actives were taken first. Their share in the collection is about 6%.

SMILES | DRD3 antagonist | D1 ag | D1 antag | DRD3 agonist | D1 potentiator | Chronic BCR inh
COc1cccc(C(=O)NCCS(=O)(=O)NC2CCCC2)c1 | -74* | 0 | 9 | -9 | 4 | -1%
Cc1cc[n+](CC(=O)N2CCCc3ccccc32)cc1 | -66* | 4 | 12 | -26 | -6 | -2%
CCOc1ccc(OCC(O)CNC2CCN(Cc3ccccc3)CC2)cc1 (stereo not given) | ? | 22 | 1 | -5 | 2 | ?
O=C(NNC(=O)C1CCN(C(=O)Nc2ccccc2)CC1)c1ccc(F)cc1 | -18 | 1 | 6 | -11 | -2 | -4%
COc1cc(NC(=O)CSc2nccn2C)cc(OC)c1OC | · | -1 | 16 | 5 | -1 | ·
CC(C)(C)c1ccc(CN2N=Nc3ccccc3S2(=O)=O)cc1 | -93* | 3 | 20 | 3 | -3 | ?
CN(Cc1ccccc1)C(CNS(=O)(=O)c1ccccc1)c1ccccc1 (stereo not given) | 0 | · | · | -7 | · | ·
COc1ccc(N2C(=O)NC3CC2(C)Oc2ccccc23)cc1 (stereo not given) | 8 | 0 | -39* | 8 | -7 | 0%
CCCCn1nnnc1C(c1cc2ccccc2o1)N(CCC#N)Cc1ccccc1 (stereo not given) | -53* | · | · | -12 | · | ·
CCOC(=O)c1ccc(NC(=O)N2CCc3ccccc3C2)cc1 | -22 | 13 | -39* | -9 | -2 | ?
CCCS(=O)(=O)NC(=O)C1(C)CCN(C(=O)c2ccc(OC)c(F)c2)C1 (stereo not given) | 1 | · | · | -1 | · | ·
O=C(NCc1nnc(-c2cc3ccccc3[nH]2)o1)c1ccccc1 | · | 3 | -11 | · | -4 | ·
CNC(=O)NC(=O)C(C)OC(=O)c1c2c(nc3ccccc13)/C(=C/c1cccs1)CC2 (stereo not given) | 2 | 9 | 3 | 37* | -7 | 9%
CC1(C(=O)NCc2ccccc2)CSCC(=O)N1Cc1cccc(F)c1 (stereo not given) | 7 | · | · | 7 | · | ·
O=C(Nc1ccc2c(c1)OCO2)N1CCN(c2ccccc2Cl)CC1 | ? | 9 | -26 | -38 | -8 | -20%
COc1cc(COCC(O)CN2CCCCC2C)cc(OC)c1OC (stereo not given) | 0 | 3 | 8 | -6 | 1 | ?
O=[N+]([O-])c1ccc(S(=O)(=O)Nc2nc3ccccc3nc2Nc2ccccc2)cc1 | -2 | 0 | 0 | -3 | -7 | 2%
Cc1ccc(S(=O)(=O)N2CCOCC2)cc1NC(=O)CSc1nnnn1C | -9 | 3 | -35* | 5 | 2 | -5%
Cc1ccc2c(=O)cc(C(=O)Nc3c(C)cccc3C)oc2c1 | · | -2 | -32* | 4 | -3 | ·
O=C(O)CCNC(=O)/C(=C\C=C\c1ccccc1)NC(=O)c1ccccc1 | 13 | 4 | 1 | 2 | -3 | 2%
COc1ccc(-c2ccc3c(c2)C2CC3CCN2)cc1 (stereo not given) | 44 | · | · | 10 | · | ·
Clc1cccc(CNc2nnnn2-c2ccccc2)c1 | -52* | 37* | -46* | -19 | -11 | 1%
O=C1CC(SCc2nc3ccccc3[nH]2)C(=O)N1c1cccc(Cl)c1 (stereo not given) | -24 | 2 | 0 | -1 | -2 | -1%
COc1ccc(N2CCN(CCCNC(=O)c3nnc(Cc4ccccc4Cl)o3)CC2)cc1 | · | 5 | -5 | 3 | -3 | ·
Cc1ccc(Nc2c(-c3ccccn3)nc3ccc(C)cn23)cc1 | -78* | 8 | -4 | -29 | 0 | -1%
O=C(Nc1cccc([N+](=O)[O-])c1)Nc1ccc2c(c1)CCC2 | 0 | 21 | -64* | -6 | -4 | ?
Cc1ccc2c(c1)C(=O)C(=O)N2Cc1ccc(F)cc1 | ? | · | · | -32 | · | -1%
COc1cc(NC(=O)CCc2c(C)nn(-c3ccc4nncn4n3)c2C)cc(OC)c1OC | · | 4 | 19 | 9 | -4 | ·
COc1ccc(OC)c(CNc2ncc(-c3ccc(F)cc3)n2C)c1 | ? | 5 | -55* | -8 | -13 | 0%
